# Screens (PubChem)
# CYP2C9 activ = human CYP2C9 activators, primary screen, biochemical, luminescence; Cytochrome P450 2C9 (Homo sapiens), P11712; recombinant CYP2C9, luciferin-H conversion; stronger effect = higher value; factor 1 = untreated enzyme, 0 = blocked; activation factor at 5 µM; hit rate 1.4% among 96,000;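 active means activation factor of 2 or more for CYP2C9 at a 5 µM dose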;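 further: 0 = sulfaphenazole-blocked wells and 1 = vehicle-only wells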
# F-actin modifier = modifiers of F-actin cytoskeleton organization, primary screen, imaging, HUVEC, phalloidin staining, high-content imaging | HUVEC TNFa F-actin phalloidin imaging | hit rate 0.18% among 91,000 | inhibition, % at 2 µM | AID 836, 2007;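 active means inhibition above the batch mean plus 3 SD and confirmed as a hit by visual image inspection, cut at about 30% in these data, passing the limit was not always enough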
# CYP2C19 activ = human CYP2C19 activators, primary screen, biochemical, luminescence; Cytochrome P450 2C19 (Homo sapiens), P33261; recombinant CYP2C19, luciferin-H EGE luminescence; stronger effect = higher value; 0 = fully inhibited enzyme, 1 = untreated enzyme; activation factor at 5 µM; 96,000 tested, under 10 active;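 active means activation factor of at least 2 at 5 µM in the primary screen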;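 further: 0 = wells with 2.5 mM tranylcypromine and 1 = vehicle-only wells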
# Target sequence (P33261 whole entry, looked up): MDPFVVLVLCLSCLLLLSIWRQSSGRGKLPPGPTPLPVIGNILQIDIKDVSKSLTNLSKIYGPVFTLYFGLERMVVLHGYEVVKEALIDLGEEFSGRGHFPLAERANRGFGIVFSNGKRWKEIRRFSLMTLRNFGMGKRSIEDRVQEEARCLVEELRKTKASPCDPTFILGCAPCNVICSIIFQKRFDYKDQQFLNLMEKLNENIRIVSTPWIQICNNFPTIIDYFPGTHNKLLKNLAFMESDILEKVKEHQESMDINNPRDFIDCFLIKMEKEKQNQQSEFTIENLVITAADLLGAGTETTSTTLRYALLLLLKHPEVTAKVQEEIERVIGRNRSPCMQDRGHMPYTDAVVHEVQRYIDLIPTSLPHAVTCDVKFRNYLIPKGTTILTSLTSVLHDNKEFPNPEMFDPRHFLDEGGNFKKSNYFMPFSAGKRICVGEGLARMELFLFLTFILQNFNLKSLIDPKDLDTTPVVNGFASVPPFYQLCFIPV
# E-sel TNF inh = E-selectin induction blockers in HUVEC – imaging, immunofluorescence, high content, primary screen | HUVEC TNFa-induced E-selectin immunofluorescence | inhibition, % at 2 µM | hit rate 0.71% among 120,000 | AID 1246, 2008;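 active means inhibition above the batch mean plus 3 SD, and confirmed as a hit on visual image review, cut at about 43% in these data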;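 further: 0% = TNF-stimulated DMSO wells and 100% = unstimulated control wells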
# CYP2C19 inhib = blockers of cytochrome P450 2C19 activity – biochemical, luminescence, ADME assay, primary screen | CYP2C19 Supersomes, luciferin-H EGE luminescence, 30 min | inhibition, % at 5 µM | AID 778, 2007 | P33261 | hit rate 21% among 96,000;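 active means CYP2C19 inhibition above a set limit at 5 µM in the primary screen, cut at about 50% in these data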;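 further: plate controls were negative control wells for no effect and 2.5 mM tranylcypromine positive control for full effect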
# CYP2C9 inhib = blockers of cytochrome P450 2C9 activity – biochemical, luminescence, ADME assay, primary screen | P11712 | CYP2C9 Supersomes, luciferin-H conversion | inhibition, % at 5 µM | hit rate 20% among 96,000 | AID 777, 2007;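 active means blocking of liver enzyme CYP2C9 beyond about 50% at 5 µM, limit read from the data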
# Starred values were filed as active, the others as inactive; / = no result shown. An excerpt weighted towards active compounds, which were near 22% of everything screened.
SMILES,CYP2C9 activ,F-actin modifier,CYP2C19 activ,E-sel TNF inh,CYP2C19 inhib,CYP2C9 inhib
CC(=O)N1N=C(c2cccc(NS(C)(=O)=O)c2)CC1c1cccs1 (configuration not stated),/,/,/,57,/,/
Cc1nnc(SCC(=O)Nc2ccccc2)n1CCc1ccccc1,0.9,-28,0.7,-7,34,14
COc1ccc(C2N(c3cc(Cl)ccc3OC)C(=O)C3CCCN32)cc1OC (configuration not stated),2*,0,0.5,-2,49,-96
COc1ccc2cc3c(N)nn(C(=O)Cc4ccccc4OC)c3nc2c1,0.3,-16,0.2,/,78*,75*
CC(C)(C)C(=O)N1CCn2c1nc1ccccc12,/,/,/,32,/,/
CCSc1nc2ccccc2n1CC(=O)OC,1.2,3,1.1,5,-6,-21
COc1ccc(CNC(=O)c2c(N)n(CCCN3CCOCC3)c3nc4ccccc4nc23)cc1,0.9,3,0.3,-12,75*,13
CCOC(=O)c1ccc(NC(=O)CSc2ccc(-c3ccncc3)nn2)cc1,/,/,/,-50,/,/
CCC(C)NC(=O)Cn1c(=O)n(CCCCCC(=O)Nc2ccccc2)c(=O)c2sccc21 (configuration not stated),/,/,/,-1,/,/
COC(=O)[C@H](CCSC)NC(=O)Nc1ccc(C(C)C)cc1,1.1,43,0.9,-15,5,-9
COC(=O)c1cc2c(s1)-c1ccccc1OC2,0.9,3,0.4,/,65*,6
Cc1ccc(OCC(=O)NCc2cccs2)cc1,0.9,9,0.3,10,71*,13
c1ccc(CNc2ncnc3c2cnn3Cc2ccccc2)cc1,/,-30,/,15,/,/
CCCn1cc(NC(=O)C2CC(c3cccc(Br)c3)=NO2)cn1 (configuration not stated),1.4,11,0.6,19,42,-38
O=C(CSc1nc2ccccc2o1)NC(=O)NCc1ccccc1,0.7,-28,0.7,12,28,30
O=C(CSc1nc(-c2ccco2)cc(C(F)(F)F)n1)NC1CCCCCCC1,/,-14,/,-34,/,/
CN(C(=S)NC(=O)c1ccccc1Br)C1CCCCC1,0.9,0,0.8,-6,24,11
CCCCNC(=O)NS(=O)(=O)c1ccc(C(=O)OC(C)C)o1,0.3,-41,0.9,-11,5,69*
O=C(c1ccc(Cl)cc1Cl)C1(n2cncn2)Oc2ccccc2C1O (configuration not stated),0.1,/,0,4,99*,93*
Cc1ccc2c(c1)nnn2C1CCN(S(=O)(=O)c2ccc(C(=O)N3C(C)CCCC3C)cc2)CC1 (configuration not stated),0.5,-18,0.2,1,77*,50
N#CC(C#N)=C1C=CC=CN1/C(=C\c1ccco1)C(=O)c1ccc(-c2ccccc2)cc1,/,/,/,93*,/,/
Cc1ccc(C2CC(c3ccc(Cl)cc3)=NNC2=O)cc1 (configuration not stated),0.6,5,0.2,/,85*,38
COc1ccc(NC(=S)Nc2ccc(OCc3ccccc3)cc2)c(OC)c1,/,/,/,-1,/,/
N#C/C(=C/c1ccc(Sc2nc3ccccc3[nH]2)o1)c1cccc(F)c1,0,-4,0.1,9,92*,95*
O=c1c2ccccc2c2ccccc2c(=O)n1Cc1ccco1,0.3,/,0.2,-15,81*,73*
SMILES,CYP2C9 activ,F-actin modifier,CYP2C19 activ,E-sel TNF inh,CYP2C19 inhib,CYP2C9 inhib
Cc1nc2ccc(S(=O)(=O)NC(C(=O)NC3CCCC3)C(C)C)cc2s1 (configuration not stated),0.9,7,1,/,0,14
CCOC(=O)c1ccccc1NS(=O)(=O)c1ccc(OCC)cc1,0.6,-17,0.3,-14,70*,40
CSc1nc(-c2ccccc2)nc(N)c1C(C)=O,0.4,21,0.6,/,38,63*
CCOc1ccc(-n2c(=S)sc3c(=O)[nH]c(SCC(=O)N4CCC(C)CC4)nc32)cc1,0,/,0.8,18,17,97*
COc1ccc(C2CC(c3cccs3)=NN2C(=O)c2ccc(Br)o2)cc1 (configuration not stated),/,/,/,-5,/,/
CC(=O)NC(CCS(C)(=O)=O)C(=O)Nc1ccc2c(c1)OCO2 (configuration not stated),1.3,/,1.2,-11,-16,-25
COc1ccc(C(=O)O/N=C/c2c(C(F)(F)F)nn(C)c2SCc2ccccc2Cl)cc1,0.7,2,0.8,-44,17,30
Cn1c(Cn2c(=O)sc3ccccc32)nnc1SCC(=O)NCCc1ccccc1,/,/,/,-13,/,/
O=C(CNS(=O)(=O)c1cccc2nonc12)NCc1ccc(F)cc1,0.5,/,0.5,11,53*,49
Cn1c(SCc2c(Cl)cccc2Cl)nnc1-c1cccs1,0.2,-12,0,-16,98*,76*
COc1cc(/C=N/O)ccc1OCc1ccc(Cl)cc1,/,/,/,-4,/,/
CCSc1nc2ccccc2n1CCOc1ccccc1,/,-8,/,-5,/,/
CC(C)(C)OC(=O)NCCc1nnc(SCc2ccc(Cl)cc2)o1,0.5,4,0.8,11,25,54*
CCCn1c(=O)n(C)c(=O)c2c(SCC(=O)NCc3ccco3)nc(C3CC3)nc21,0.4,24,0.9,19,12,59*
O=C1NCCCc2c1oc1cc(Br)c(O)c(Br)c21,1.1,/,1,97*,1,-7
CCCc1nnc(NC(=O)Cn2c(=O)oc3ccccc32)s1,0.5,5,0.6,-24,39,54*
O=C(NC1CCCCCCC1)c1ccc2c(c1)N(Cc1ccc(F)cc1)C(=O)CS2=O (configuration not stated),0.9,12,1.1,13,-12,5
CC(C)CNC(=O)CC(=O)N/N=C/c1cccs1,/,/,/,-14,/,/
c1cc(CNc2ccc3c(c2)OCCO3)ccn1,0.4,-7,0.3,29,73*,62*
COC(=O)c1c(NC(=O)Cc2cccs2)sc(C(=O)N2CCCCC2)c1C,/,14,/,24,/,/
c1ccc(CCCc2nc(-c3ccccn3)no2)cc1,0.8,-7,0.3,13,65*,24
Cc1ccc(NS(=O)(=O)c2cccc(C(=O)OCC(=O)NCc3ccco3)c2)cc1,0.1,/,0.4,-12,59*,86*
COc1cc(S(=O)(=O)N(Cc2ccco2)C2CCCC2)ccc1-n1cnnn1,0.3,14,0,0,98*,74*
